Test results: PubChem BioAssay (EPA / NIEHS)
Inconclusive results are not listed. Activity calls are given as the source filed them. Rule for the calls: active = hit-call score of the fitted dose curve at least 0.9, where 1 is the maximum; inconclusive = response in the unintended direction; inactive = score below 0.9.

assay: CCTE_Mundy_HCI_iCellGluta_NOG_NeuronCount: CCTE's Neurite Outgrowth Assay in iCellGluta cells for Neuron Count, Mundy Lab (AID 2284340);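 note: cells fixed about 48 h after compound addition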
Protocol: CCTE_Mundy_HCI_iCellGluta_NOG is a multiplexed, cell-based-readout assay that uses iCell GlutaNeurons from FUJIFILM Cellular Dynamics, Inc. (FCDI), human glutamatergic enriched neurons derived from induced pluripotent stem (iPS) cells, with measurements taken at 50.33 hours after chemical dosing in a microplate: 96-well plate.CCTE_Mundy_HCI_iCellGluta_NOG_NeuronCount is one of four components of the CCTE_Mundy_HCI_iCellGluta_NOG assay. It measures cell viability related to number of neurons using High Content Imaging of fluorescently labelled markers.Data from the assay component CCTE_Mundy_HCI_iCellGluta_NOG_NeuronCount was analyzed at the endpoint CCTE_Mundy_HCI_iCellGluta_NOG_NeuronCount in the positive analysis fitting direction relative to DMSO as the negative control and baseline of activity. Using a type of viability reporter, loss-of-signal activity can be used to understand developmental effects.
Exposure starts 2 hours post-plating by adding 10 ul of the working solution to 90 ul of media in the wells for a 1/10 dilution. Forty-eight hours after chemical treatment cells are fixed by direct addition of 100 ul of warm (37C) Dulbecco's phosphate buffered saline (DPBS) fixative solution containing 8% paraformaldehyde, 8% sucrose, and 0.1% of 3 mg/ml Hoechst 33342 into each well. Primary antibodies are prepared by dilution in Immunocytochemical Staining Buffer (ISB), 10X Dulbecco's PBS, 0.1% Saponin, 5% Bovine Serum Albumin, 0.5% NaN3 (Sodium Azide) and betaIII-tubulin (rabbit anti-betaIII-tubulin, 1:800) followed by Alexa Fluor-488 secondary (1:500) to label neuronal cell bodies and neurites. A Cellomics ArrayScan VTi HCS Reader is used for automated image acquisition and analysis of neurite outgrowth.

| Compound | outcome |
| --- | --- |
| C=CC(=O)OCC(F)(F)C(F)(F)C(F)(F)COC(=O)C=C | inactive |
| CCN(CCO)S(=O)(=O)C(F)(F)C(F)(F)C(F)(F)C(F)(F)C(F)(F)C(F)(F)C(F)(F)C(F)(F)F | inactive |
| OCCCCC(F)(F)C(F)(F)C(F)(F)C(F)(F)F | inactive |
| O=C(O)C(F)(F)C(F)(F)C(F)(F)OC(F)(C(F)(F)F)C(F)(F)F | inactive |
| O=C(O)CCC(F)(F)C(F)(F)C(F)(F)F | inactive |
| OCCCC(F)(F)C(F)(F)C(F)(F)C(F)(F)C(F)(F)C(F)(F)C(F)(F)C(F)(F)F | inactive |
| O=S(=O)(O)CCC(F)(F)C(F)(F)C(F)(F)C(F)(F)C(F)(F)C(F)(F)C(F)(F)C(F)(F)F | inactive |
| NC(=O)C(F)(F)C(F)(F)C(F)(F)C(F)(F)C(F)(F)C(F)(F)C(F)(F)F | inactive |
| O=C(O)CCC(F)(F)C(F)(F)C(F)(F)C(F)(F)C(F)(F)C(F)(F)C(F)(F)F | inactive |
| NC(=O)C(F)(F)C(F)(F)C(F)(F)C(F)(F)C(N)=O | inactive |
| O=C(O)C(F)(F)C(F)(F)C(F)(F)OC(F)(F)F | inactive |
| O=C(F)C1(F)C(F)(F)C(F)(F)C(F)(F)C(F)(F)C1(F)F | inactive |
| NC(O)(C(F)(F)F)C(F)(F)F | inactive |
